# PubChem BioAssay (NCATS)
# Inconclusive results are not listed. A call without a number means that no potency is given here. A number with no mark means an inactive call. Activity calls are given as the source filed them. Calls come from the whole dose curve; as a rule, active = well fitted curve in the direction sought with a large enough effect; inconclusive = small, poorly fitted or top-dose-only effect, or another doubt; inactive = no such curve, though single readings can be large; an effect the other way counts as inactive or inconclusive.
# Assays:
# [1] = molecular target: Ubiquitin carboxyl-terminal hydrolase 1 (Homo sapiens) (UniProt O94782); assay: Inhibitors of USP1/UAF1: Pilot qHTS (AID 504865); note: nearly all actives have a fitted effect of over 35% in size; note: potency is the fitted concentration of half-maximal effect
# Sequence of Ubiquitin carboxyl-terminal hydrolase 1 (Homo sapiens) (O94782 whole entry, looked up): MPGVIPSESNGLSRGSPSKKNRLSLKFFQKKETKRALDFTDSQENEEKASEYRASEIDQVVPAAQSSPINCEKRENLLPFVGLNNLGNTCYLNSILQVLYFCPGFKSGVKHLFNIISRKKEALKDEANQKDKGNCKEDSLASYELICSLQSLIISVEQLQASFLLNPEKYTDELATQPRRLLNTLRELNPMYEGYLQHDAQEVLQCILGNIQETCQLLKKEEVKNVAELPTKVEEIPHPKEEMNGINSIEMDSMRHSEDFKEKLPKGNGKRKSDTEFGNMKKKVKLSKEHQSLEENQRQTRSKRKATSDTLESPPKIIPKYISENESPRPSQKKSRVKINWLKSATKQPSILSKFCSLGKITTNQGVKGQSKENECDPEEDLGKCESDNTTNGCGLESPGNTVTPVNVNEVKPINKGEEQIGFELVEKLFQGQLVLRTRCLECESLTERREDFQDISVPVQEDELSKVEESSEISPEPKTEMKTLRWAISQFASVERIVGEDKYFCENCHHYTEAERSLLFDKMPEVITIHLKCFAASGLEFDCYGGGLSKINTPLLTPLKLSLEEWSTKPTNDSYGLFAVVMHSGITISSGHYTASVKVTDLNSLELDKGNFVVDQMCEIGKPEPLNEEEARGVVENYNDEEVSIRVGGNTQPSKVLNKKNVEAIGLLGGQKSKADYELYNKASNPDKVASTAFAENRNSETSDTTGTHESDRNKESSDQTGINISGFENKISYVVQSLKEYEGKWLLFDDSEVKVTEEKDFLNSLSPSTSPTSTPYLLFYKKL
# How it was run: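 Deubiquitinase activity followed as kinetic rhodamine fluorescence release from 150 nM Ub-Rho. 1 nM USP1/UAF1 with compound, after 15 min room-temperature preincubation, in HEPES pH 7.8 buffer containing TCEP, EDTA, BSA and Tween-20.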
# [2] = molecular target: Luciferin 4-monooxygenase (Photinus pyralis) (UniProt P08659); assay: Biochemical firefly luciferase enzyme assay for NPC (AID 624030);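 note: purified P. pyralis luciferase at 10 nM with luciferin and ATP substrate; nearly all actives have a fitted effect of over 70% in size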
# Sequence of Luciferin 4-monooxygenase (Photinus pyralis) (P08659 whole entry, looked up): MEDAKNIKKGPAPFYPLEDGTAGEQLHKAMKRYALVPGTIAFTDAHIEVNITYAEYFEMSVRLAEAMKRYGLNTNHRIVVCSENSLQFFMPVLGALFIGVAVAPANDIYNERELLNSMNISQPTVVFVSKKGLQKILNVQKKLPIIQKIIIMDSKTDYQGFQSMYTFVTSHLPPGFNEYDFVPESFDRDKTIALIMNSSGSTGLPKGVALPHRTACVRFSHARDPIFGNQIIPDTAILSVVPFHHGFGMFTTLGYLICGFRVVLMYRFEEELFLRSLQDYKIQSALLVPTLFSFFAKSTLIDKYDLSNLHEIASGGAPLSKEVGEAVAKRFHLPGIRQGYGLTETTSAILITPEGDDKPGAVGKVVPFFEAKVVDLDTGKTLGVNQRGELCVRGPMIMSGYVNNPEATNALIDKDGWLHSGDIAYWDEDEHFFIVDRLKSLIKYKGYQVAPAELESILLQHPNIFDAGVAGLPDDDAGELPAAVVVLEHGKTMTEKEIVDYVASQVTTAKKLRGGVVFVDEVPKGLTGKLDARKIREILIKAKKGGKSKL
# How it was run: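 Purified P. pyralis luciferase at 10 nM in 50 mM Tris Acetate (final), luminescence read within 5 minutes of enzyme addition to compounds. Activity normalised to PTC124 versus DMSO; concentration-response curves classed by r2, magnitude and activity.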
# [3] = qHTS profiling for inhibitors of Plasmodium falciparum proliferation (AID 504749); note: nearly all actives have a fitted effect of over 60% in size; note: potency is the fitted concentration of half-maximal effect; settings: P. falciparum in erythrocytes, SYBR Green DNA, 72 h, at 28.7 µM (top of the series)
# How it was run: (§1)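 Each compound contacts P. falciparum-infected red blood cells for 72 h at 37 C; lysis buffer (Tris, EDTA, saponin, Triton X, SYBR Green I) is added and fluorescence measured next morning; values normalized to controls.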
# [4] = test system: ATS189; assay: as above; settings: P. falciparum in erythrocytes, SYBR Green DNA, 72 h; series mostly up to 28.7 µM
# How it was run: as §1
# [5] = test system: C2A; assay: as above; settings: P. falciparum in erythrocytes, SYBR Green DNA, 72 h; series mostly up to 28.7 µM
# How it was run: as §1
# [6] = test system: CP191; assay: as above; settings: P. falciparum in erythrocytes, SYBR Green DNA, 72 h; series mostly up to 28.7 µM
# How it was run: as §1
# [7] = test system: CP192; assay: as above; settings: P. falciparum in erythrocytes, SYBR Green DNA, 72 h; series mostly up to 28.7 µM
# How it was run: as §1
# [8] = test system: CP201; assay: as above; settings: P. falciparum in erythrocytes, SYBR Green DNA, 72 h; series mostly up to 28.7 µM
# How it was run: as §1
# [9] = test system: CP215; assay: as above; settings: P. falciparum in erythrocytes, SYBR Green DNA, 72 h; series mostly up to 28.7 µM
# How it was run: as §1
# [10] = test system: CP237; assay: as above; settings: P. falciparum in erythrocytes, SYBR Green DNA, 72 h; series mostly up to 28.7 µM
# How it was run: as §1
# [11] = test system: CP238; assay: as above; settings: P. falciparum in erythrocytes, SYBR Green DNA, 72 h; series mostly up to 28.7 µM
# How it was run: as §1
# [12] = test system: CP268; assay: as above; settings: P. falciparum in erythrocytes, SYBR Green DNA, 72 h; series mostly up to 28.7 µM
# How it was run: as §1
# [13] = test system: CP269; assay: as above; settings: P. falciparum in erythrocytes, SYBR Green DNA, 72 h; series mostly up to 28.7 µM
# How it was run: as §1
# [14] = test system: CP286; assay: as above; settings: P. falciparum in erythrocytes, SYBR Green DNA, 72 h; series mostly up to 28.7 µM
# How it was run: as §1
# [15] = test system: CP325; assay: as above; settings: P. falciparum in erythrocytes, SYBR Green DNA, 72 h; series mostly up to 28.7 µM
# How it was run: as §1
# [16] = test system: CP329; assay: as above; settings: P. falciparum in erythrocytes, SYBR Green DNA, 72 h; series mostly up to 28.7 µM
# How it was run: as §1
# [17] = test system: FAB9; assay: as above; settings: P. falciparum in erythrocytes, SYBR Green DNA, 72 h; series mostly up to 28.7 µM
# How it was run: as §1
# [18] = test system: JCK; assay: as above; settings: P. falciparum in erythrocytes, SYBR Green DNA, 72 h; series mostly up to 28.7 µM
# How it was run: as §1
# [19] = test system: PC49; assay: as above; settings: P. falciparum in erythrocytes, SYBR Green DNA, 72 h; series mostly up to 28.7 µM
# How it was run: as §1
# [20] = molecular target: ATP-dependent 6-phosphofructokinase (Trypanosoma brucei brucei) (UniProt O15648); assay: qHTS Assay to Find Inhibitors of T. brucei phosphofructokinase: hit validation (AID 492961);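 note: luminescence reports ADP formed as PFK phosphorylates fructose-6-phosphate with ATP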
# Sequence of ATP-dependent 6-phosphofructokinase (Trypanosoma brucei brucei) (O15648 whole entry, looked up): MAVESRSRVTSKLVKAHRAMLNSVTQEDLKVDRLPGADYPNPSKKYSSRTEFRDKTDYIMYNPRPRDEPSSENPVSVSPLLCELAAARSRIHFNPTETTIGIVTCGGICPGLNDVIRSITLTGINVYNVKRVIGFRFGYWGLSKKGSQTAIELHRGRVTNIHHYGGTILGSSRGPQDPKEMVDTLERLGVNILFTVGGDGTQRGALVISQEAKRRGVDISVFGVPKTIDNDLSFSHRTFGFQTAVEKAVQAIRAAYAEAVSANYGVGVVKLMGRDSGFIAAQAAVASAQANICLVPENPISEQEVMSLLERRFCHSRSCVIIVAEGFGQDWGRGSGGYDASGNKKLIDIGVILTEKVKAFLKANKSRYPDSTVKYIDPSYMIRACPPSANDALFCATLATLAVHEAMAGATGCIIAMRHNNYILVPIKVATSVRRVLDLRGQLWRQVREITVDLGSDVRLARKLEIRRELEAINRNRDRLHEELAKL
# How it was run: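 Compounds titrated; %activity normalized to 0x and 1x enzyme controls, curve-fitted. Readout: ADP-Glo luminescence after 45 min room-temperature reaction of 1.25 nM PFK, 0.1 mM ATP, 0.5 mM F6P, pH 8.0.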
smiles,measurement,setting,value
COC(=O)C1C(OC(=O)c2ccccc2)CC2CCC1N2C (centres undefined),Potency,[1],inactive
same,Potency,[2],inactive
same,"activity, negative = inhibition",[3]; parasite line A,9.75%
same,"activity, negative = inhibition",[3]; parasite line B,-3.4%
same,Potency,[4],inactive
same,Potency,[5],inactive
same,Potency,[6],inactive
same,Potency,[7],inactive
same,Potency,[8],inactive
same,Potency,[9],inactive
same,Potency,[10],inactive
same,Potency,[11],inactive
same,Potency,[12],inactive
same,Potency,[13],inactive
same,Potency,[14],inactive
same,Potency,[15],inactive
same,Potency,[16],inactive
same,Potency,[17],inactive
same,Potency,[18],inactive
same,Potency,[19],inactive
O=C1CC2OCC=C3CN4CCC56c7ccccc7N1C5[C@H]2[C@H]3C[C@H]46 (some centres undefined) (tested in a mixture with another compound),outcome,[20],inactive
same,Potency,[1],inactive
same,Potency,[4],inactive
same,Potency,[5],inactive
same,Potency,[6],inactive
same,Potency,[7],inactive
same,Potency,[8],inactive
same,Potency,[10],inactive
same,Potency,[11],inactive
same,Potency,[12],inactive
same,Potency,[13],inactive
same,Potency,[15],inactive
same,Potency,[16],inactive
same,Potency,[18],inactive
CC[N+](C)(CC)CCC[n+]1c(-c2ccccc2)c2cc(N)ccc2c2ccc(N)cc21,Potency,[1],7.94 µM (active)
O=C1CC2OCC=C3CN4CC[C@]56c7ccccc7N1C5C2[C@H]3C[C@H]46 (some centres undefined),outcome,[20],inactive
same,Potency,[1],inactive
same,"activity, negative = inhibition",[3]; parasite line B,-18.7%
same,Potency,[6],inactive
same,Potency,[10],5.01 µM (active)
same,Potency,[11],10 µM (active)
same,Potency,[15],13.5 µM (active)
same,Potency,[17],inactive
same,Potency,[19],inactive
CCC(=O)OC1(c2ccccc2)CCN(C)CC1C (centres undefined),Potency,[1],inactive
same,Potency,[2],inactive
same,"activity, negative = inhibition",[3]; parasite line A,-1.38%
same,"activity, negative = inhibition",[3]; parasite line B,2.19%
same,Potency,[5],inactive
same,Potency,[6],inactive
same,Potency,[7],inactive
same,Potency,[8],inactive
same,Potency,[9],inactive
same,Potency,[10],3.98 µM (active)
same,Potency,[12],inactive
same,Potency,[13],inactive
same,Potency,[14],12.6 µM (active)
same,Potency,[17],inactive
same,Potency,[18],inactive
